High-throughput results: PubChem, National Center for Advancing Translational Sciences (NCATS)
HP1b binding inh = HTS for Inhibitors of HP1-beta Chromodomain Interactions with Methylated Histone Tails; Potency, µM (highest dose often 114 µM), inactives show top-dose activity change, negative = inhibition, usual class: inhibitors; 390,000 compounds, 0.56% hits; AID 540317, 2011; Chromobox protein homolog 1 (Homo sapiens), P83916; AlphaScreen HP1-beta / biotin-H3K9me3 peptide binding; also: nearly all actives have a fitted effect of over 70% in size
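AlphaScreen: HP1-beta (50 nM) preformed 30 min with biotin-H3(1-18)K9me3 peptide (50 nM) in PBS pH 7.4, 0.01% Tween-20. Compound added for 30 min at RT, then streptavidin donor/nickel chelate acceptor beads (10 ug/mL) for 30 min.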
BAZ2B inh = qHTS Assay for Inhibitors of BAZ2B. Bromodomain adjacent to zinc finger domain protein 2B (Homo sapiens), Q9UIF8. 360,000 compounds, 4.4% hits. AID 504333, 2011. AlphaScreen BAZ2B-H3K14Ac peptide displacement. Potency, µM (series often up to 114 µM), without a hit: top-dose activity change, negative = inhibition, actives largely listed as inhibitors; also: % is scaled to controls: 0 for no effect and ±100 for the full control effect; nearly all actives have a fitted effect of over 60% in size
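Complex of BAZ2B and biotin-H3K14Ac (50 nM apiece) forms over 30 min at RT, then faces library compounds up to 110 uM for another 30 min; AlphaScreen beads added, 20 min dark incubation, luminescence read.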
G9a inh = qHTS Assay for Inhibitors of Histone Lysine Methyltransferase G9a. 350,000 compounds, 8.8% hits. Potency, µM (titrated, usually from 102 µM), for the others: at the highest dose activity, negative = inhibition, usual class: inhibitors. Histone-lysine N-methyltransferase EHMT2 (Homo sapiens), Q96KQ7. G9a H3K9 monomethylation, AlphaScreen, 2 h; also: % is scaled to controls: 0 for no effect and ±100 for the full control effect; nearly all actives have a fitted effect of over 75% in size
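AlphaScreen read-out: biotin-H3K9 peptide (500 nM) methylation by 20 nM enzyme with 20 uM SAM, 2 h at room temperature after 15 min compound preincubation; anti-monomethyl H3K9 antibody plus donor/acceptor beads, 10 min dark.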
Sfp PPTase inh = qHTS Assay for Inhibitors of Bacillus subtilis Sfp phosphopantetheinyl transferase (PPTase); 4'-phosphopantetheinyl transferase ffp (Bacillus subtilis), Q9F4F7; Biochemical Sfp PPTase activity, qHTS; Potency, µM, inactives show largest response in the series, negative = inhibition, hits mostly inhibitors; 310,000 compounds, 3.5% hits;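 also: the enzyme is Sfp with the accession as filed and its product quenches rhodamine fluorescence; 0% = enzyme reaction without inhibitor and -100% = no enzyme wells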
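After 15 min at room temperature with compound, 15 nM Sfp received 5 uM rhodamine-CoA plus 12.5 uM BHQ-2-ybbR (50 mM Hepes pH 7.6, 10 mM MgCl2). Rate came from the fluorescence difference over 30 min, ex 525/em 598 nm.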
JMJD2A Tudor inh = qHTS Assay for Inhibitors of JMJD2A-Tudor Domain; AlphaScreen JMJD2A-Tudor / H3K4me3 peptide binding; Potency, µM (doses to about 114 µM), without a hit: top-dose activity change, negative = inhibition, hits mostly inhibitors; 390,000 compounds, 4.4% hits; AID 504339, 2011; also: % is scaled to controls: 0 for no effect and ±100 for the full control effect; nearly all actives have a fitted effect of over 50% in size
Numbers without * were called inactive; ? = inconclusive; · = not tested or not shown; ! = not confirmed by another sample; [ ] = dose if it differs, or a comment. In the library only some 12% were active in any assay of this set; here they are far more common. Calls follow the shape of the dose curve; as a rule, active = well fitted curve in the direction sought with a large enough effect; inconclusive = small, poorly fitted or top-dose-only effect, or another doubt; inactive = no such curve, though single readings can be large; an effect the other way counts as inactive or inconclusive. Potency is read from the fitted curve at half-maximal effect.

SMILES | HP1b binding inh | BAZ2B inh | G9a inh | Sfp PPTase inh | JMJD2A Tudor inh
CCOC(=O)c1c(NS(=O)(=O)c2ccc(Br)cc2)sc2c1CCC2 | -16.0% | · | · | · | 79.4µM*
O=C(COC(=O)c1cc(-c2cccs2)nc2ccccc12)NCc1ccco1 | 0.1% | ? | ? | 22.4µM* | ?
Cc1cccc(OCc2cc(-c3ccccc3)no2)c1C | 204.6% | 207.5% | 399.1% | -4.7% | 196.6%
O=C(Nc1sc2c(c1C(=O)O)CCC2)C(=O)N1CCOCC1 | -22.4% | 50.1µM* | 39.8µM* | 79.4µM* | ?
Cc1ccc(/C=N/n2c(COc3ccccc3)n[nH]c2=S)o1 | -2.9% | -32.7% | 12.6µM* | 44.7µM* | 56.2µM*
CC1(C)Cc2c(C#N)c(SCC(=O)c3ccccc3)nc(N3CCOCC3)c2CO1 | -7.5% | -30.8% | 22.4µM* | 14.1µM* | 63.1µM*
O=C1C=C(N2CCCCC2)c2ccccc2C1=O | ? | · | · | · | -7.2%
Cc1cc(C)nc(SCC(=O)N/N=C/c2cccc([N+](=O)[O-])c2)n1 | -23.6% | 5.5% | -23.3% | -1.1% | 39.8µM*
CCOC(=O)c1sc2nc(C)cc(C)c2c1N | 36.6% | 8.0% | -30.4%[59 µM] | -7.6% | -9.9%
Cc1ccc(/C=C2/C(=O)c3ccc(C(=O)O)cc3C2=O)o1 | 70.8µM* | 11.2µM* | · | 12.6µM* | 28.2µM*
Cc1cc(C)n2nc(SCC(=O)NC(=O)c3ccccc3)nc2n1 | 28.0% | · | · | · | -4.8%
CC(Sc1ncc(S(=O)(=O)c2ccc(C(C)C)cc2)c(N)n1)C(=O)Nc1ccccc1 (configuration not stated) | 6.8% | -11.2% | -22.5%[59 µM] | · | -8.3%
C=CCC1NS(=O)(=O)OCC1NC(=O)OCC(Cl)(Cl)Cl (configuration not stated) | 35.9% | 0.1% | 19.4% | 18.9% | -21.4%
CCOc1ccc(NS(=O)(=O)c2ccc3[nH]cc(C(=O)NCCc4ccccc4)c(=O)c3c2)cc1 | 15.7% | 3.6% | 4.3%[59 µM] | · | -10.3%
Cc1ccc(CN(CC(=O)NC2CCCC2)C(=O)CSc2nnc(COc3ccccc3)o2)cc1 | ? | 47.0% | 31.6µM* | -4.6% | -27.1%
CCOC(=O)c1c(NC(=O)CN(CC)CC)sc2c1CCC2 | 41.1% | 12.2% | 42.7% | 2.0% | -7.3%
CCn1c(C)nc2cc(C(=O)NNC(=S)Nc3ccc(F)cc3)ccc21 | 26.0% | -0.2% | 44.7µM* | 15.1% | -5.8%
CC(C)Cn1c(=O)c2ccccc2n2c(CCC(=O)NCc3ccc(Cl)cc3)nnc12 | 14.9% | -0.1% | -27.1%[59 µM] | · | -0.7%
O=C(c1csnn1)N1CCC2(CC1)CCN(c1ncccn1)CC2 | · | · | -2.2%[12.7 µM] | 23.3% | ·
COc1ccc(C(=S)N2CCN(c3cccc(Cl)c3)CC2)c(OC)c1 | ? | ? | 10µM* | 17.8µM* | ?
CC(C)NS(=O)(=O)c1cc(F)ccc1CN1C(=O)c2cccnc2C1=O | 32.1% | ? | -35.9%[12.7 µM] | 4.0% | ?
Cc1cc(C)nc(SCC(=O)NN=C2CCCC2)n1 | ? | -18.9% | 11.7%[59 µM] | 13.6% | 17.8µM*
CCc1cccc(C)c1NC(=O)CNCc1ccccc1 | ? | 56.5% | 17.8µM* | -13.1% | 8.91µM*
COc1ccc(OC)c(S(=O)(=O)CC(=O)c2cc3ccc(OC)cc3oc2=O)c1 | 38.7% | ? | -12.6% | -9.7% | -14.0%
CCOC(=O)c1cnc2c(C(F)(F)F)cccc2c1Nc1cccc(C(=O)OC)c1 | 63.4% | 16.4% | 12.0%[59 µM] | · | 24.6%
SMILES | HP1b binding inh | BAZ2B inh | G9a inh | Sfp PPTase inh | JMJD2A Tudor inh
O=C1Nc2ccccc2C1=NN1CCCCCC1 | -11.2% | · | · | · | ?
CCOc1ccc(NS(=O)(=O)c2ccc(C(=O)NCC(c3ccco3)N3CCCC3)cc2)cc1 (configuration not stated) | 24.4% | -20.4% | 3.9%[59 µM] | · | -15.7%
CCCCCCCCCC(=O)N[C@@H]1c2cc(OC)c(OC)cc2C[C@H]1O | 26.0% | · | · | · | -24.7%
COc1ccc2nc(N3CCCCC3)c(/C=C3\SC(=S)NC3=O)cc2c1 | ? | 25.1µM* | 11.2µM* | -3.8% | 28.2µM*
O=C(/C=C/c1ccco1)NCCc1ccc(F)cc1 | ? | 79.4µM* | 39.8µM* | -12.7% | -35.7%
N#CC1(NC(=O)COC(=O)c2cc(O)c3ccccc3c2O)CCCCC1 | ? | 50.1µM* | 4.47µM* | · | 25.1µM*
Cc1cc(C)nc(SCC(=O)NNC(=O)c2cccs2)n1 | ? | -9.2% | 56.2µM* | 6.2% | -1.4%
CCNc1cc2c(cc1O)CCC1C2CCC2(C)C(O)CCC12 (configuration not stated) | ? | · | · | · | 89.1µM*
O=C(O)c1ccc(CSc2nc3ccc(NC(=O)c4ccccc4C(=O)O)cc3s2)cc1 | 72.8% | ? | 44.7µM* | -8.8% | -33.0%
CCn1c(/C=C/c2cc(Br)ccc2O)nc2ccccc2c1=O | 16.2% | 7.2% | · | -5.6% | -15.9%
Cc1oc(-c2ccc(C(=O)NCCc3ccc(Cl)cc3)cc2)nc1CSc1ccccc1 | 43.5% | -4.1% | ? | · | -1.0%
COc1cc2[nH]c(C(=O)N3CC(C)OC(C)C3)cc2c(OC)c1OC (configuration not stated) | 5.7% | 2.2% | -2.3% | 11.2% | ?
O=C1NC(=S)CN1c1ccccc1 | ? | -21.2% | 11.2µM* | 5.62µM* | 12.6µM*
Cc1nn2c(=O)cc(COC(=O)C(c3ccccc3)c3ccccc3)nc2s1 | 9.4% | -9.3% | 17.8%[59 µM] | · | -11.3%
O=C1/C(=C/c2cccnc2)SC(=S)N1Nc1ccccc1 | 18.6% | ? | 39.8µM* | -24.9% | -7.5%
CCNc1ncc2nc(-c3cn(C)c4ccccc34)c(=O)n(CCC#N)c2n1 | · | · | -2.1%[0.501 µM] | -0.7% | ·
CCN(CC)S(=O)(=O)c1ccc(Cl)nc1 | 29.2% | · | -31.5% | 4.1% | 12.0%
O=C(CN1CCc2ccccc2C1)Nc1ccc(OC(F)(F)F)cc1 | 85.3% | 17.7% | -14.0%[2.33 µM] | 16.0% | 29.6%
COCCCNc1ncnc2c1c(-c1ccccc1)cn2-c1ccc(C)c(Cl)c1 | 57.3% | -4.4% | -6.0%[59 µM] | · | -17.1%
CCOc1ccc(-c2nnc(SCC(=O)Oc3ccccc3)o2)cc1 | 11.8% | ? | -34.4%[59 µM] | · | -16.9%
CC1=C(CC(=O)O)c2cc(F)ccc2/C1=C\c1ccc(S(C)=O)cc1 (configuration not stated) | 27.3% | 0.4% | 8.44µM*! | 79.4µM*! | -32.4%
Cc1ccc(CN2CCN(/N=C/C=C/c3ccccc3[N+](=O)[O-])CC2)cc1 | 17.8µM* | 20µM* | 20µM* | ? | 14.1µM*
COc1ccc(CNC(=O)CSCc2cnn(-c3ccccc3)c2-n2cccc2)cc1 | 1.8% | -3.9% | 31.6µM* | -3.8% | -9.5%
O=S(=O)(N[C@H](CO)Cc1ccccc1)c1ccc(Br)cc1F | 20.2% | · | · | · | -10.1%
